# Measurements from the supplement of paper PMC7411054.
# Where a name gives a salt, the structure may show the parent alone.
# Columns and labels:
# Details in all cases: treatment time: 24 h
# HepG2-ACTB-RAB5A = assay: lowest phenotypically active concentration; higher = less potent
# In short: (§1)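 Four wells per concentration (0.3, 1, 3 or 9 µM) were treated for 24 h in each of fifteen gene-edited reporter lines from A549, HepG2 and WPMY1 cells, then imaged live. After normalising live-cell features to solvent control wells, deviation was defined as ≥3 of 4 wells lying past the 95th percentile of control Euclidean distances. Reproducibility was defined as a median replicate Pearson correlation above the 95th percentile of non-replicates. Both had to hold for phenotypic activity.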
# HepG2-CANX-COX4 = assay: as above
# In short: as §1
# HepG2-GM130-SQSTM1 = assay: as above
# In short: as §1
# HepG2-TUBA1B-RELA = assay: as above
# In short: as §1
# WPMY1-ACTB-RAB5A [1] = assay: as above
# In short: as §1
# WPMY1-CANX-COX4 = assay: as above
# In short: as §1
# WPMY1-GM130-SQSTM1 = assay: as above
# In short: as §1
# WPMY1-TP53BP1-CLTA = assay: as above
# In short: as §1
# WPMY1-TUBA1B-RELA = assay: as above
# In short: as §1
# WPMY1-ACTB-RAB5A [2] = assay: phenotypically active (imaging signature differs from DMSO and reproducible) at any of 0.3-9 uM (binary (1 = active, 0 = inactive)); higher = active
# In short: as §1
SMILES,lowest phenotypically active concentration (HepG2-ACTB-RAB5A) [µM],lowest phenotypically active concentration (HepG2-CANX-COX4) [µM],lowest phenotypically active concentration (HepG2-GM130-SQSTM1) [µM],lowest phenotypically active concentration (HepG2-TUBA1B-RELA) [µM],lowest phenotypically active concentration (WPMY1-ACTB-RAB5A [1]) [µM],lowest phenotypically active concentration (WPMY1-CANX-COX4) [µM],lowest phenotypically active concentration (WPMY1-GM130-SQSTM1) [µM],lowest phenotypically active concentration (WPMY1-TP53BP1-CLTA) [µM],lowest phenotypically active concentration (WPMY1-TUBA1B-RELA) [µM],phenotypically active (WPMY1-ACTB-RAB5A [2])
Cc1nc(Nc2ncc(C(=O)Nc3c(C)cccc3Cl)s2)cc(N2CCN(CCO)CC2)n1 [dasatinib],≤ 0.3,≤ 0.3,≤ 0.3,≤ 0.3,≤ 0.3,≤ 0.3,≤ 0.3,≤ 0.3,≤ 0.3,1 (active)
CC(=O)Nc1ccc(C(=O)Nc2ccccc2N)cc1,3,1,1,3,3,3,3,3,9,1 (active)
COc1ccc2cc1Oc1ccc(cc1)C[C@H]1c3cc(c(OC)cc3CCN1C)Oc1c(OC)c(OC)cc3c1[C@H](C2)N(C)CC3 [Tetrandrine],1,3,≤ 0.3,≤ 0.3,1,1,≤ 0.3,3,1,1 (active)
COc1ccc(-c2cc3c(C)nc(N)nc3n([C@H]3CC[C@H](OCCO)CC3)c2=O)cn1,≤ 0.3,≤ 0.3,≤ 0.3,≤ 0.3,≤ 0.3,≤ 0.3,≤ 0.3,≤ 0.3,≤ 0.3,1 (active)
CO[C@@H]1[C@H](N(C)C(=O)c2ccccc2)C[C@H]2O[C@]1(C)n1c3ccccc3c3c4c(c5c6ccccc6n2c5c31)C(=O)NC4,≤ 0.3,≤ 0.3,≤ 0.3,≤ 0.3,≤ 0.3,≤ 0.3,1,≤ 0.3,≤ 0.3,1 (active)
COc1ccc(S(=O)(=O)N(C(C)=O)c2ccccc2/C=C/c2cc[n+]([O-])cc2)cc1,3,3,3,3,1,3,3,3,1,1 (active)
CCN(CCO)CCCOc1ccc2c(Nc3cc(CC(=O)Nc4cccc(F)c4)n[nH]3)ncnc2c1 [barasertib-HQPA],≤ 0.3,≤ 0.3,≤ 0.3,≤ 0.3,≤ 0.3,≤ 0.3,≤ 0.3,≤ 0.3,≤ 0.3,1 (active)
COc1cc2c(cc1-c1c(C)noc1C)ncc1[nH]c(=O)n([C@H](C)c3ccccn3)c12 [I-BET 151 dihydrochloride],1,3,3,3,3,3,3,3,3,1 (active)
Cn1cc(-c2[nH]c3cc(NC(=O)[C@H](N)C4CCCCC4)cc4c3c2C=NNC4=O)cn1,1,3,1,1,≤ 0.3,≤ 0.3,≤ 0.3,≤ 0.3,≤ 0.3,1 (active)
